Screens: PubChem, several laboratories
This is a sample that favours compounds with a hit; in the whole collection about 3.1% have one here.
Autofluor counter: counter-screen for toxin protease inhibitors: compound fluorescence | compound autofluorescence counterscreen, microsphere flow cytometry; hits give high values | fluorescence intensity (test concentration not listed) | 360,000 tested, 3.1% active | AID 624483; in the data active = fluorescence intensity above about 16000; inconclusive = no clear call, values can overlap the other calls
Anthrax LF inh2: inhibitors of Bacillus anthracis lethal factor protease; P15917; multiplex microsphere protease cleavage assay, LF; inhibition, % at 10 µM; 360,000 tested, 0.12% active; note: plate controls were buffer without enzyme for full effect and enzyme alone for no effect
PriA SSB inh: inhibitors of Klebsiella pneumoniae PriA binding to SSB C-terminal tail | 430,000 tested, 0.6% active | AlphaScreen SSBct-PriA binding, biotinylated peptide | inhibition, % at 33 µM; in the data active = inhibition mostly above about 37%, no sharp cut-off; inactive = mostly below about 20%;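 note: plate controls were negative control peptide for no effect and reference peptide for full effect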
BoNT F protease: blocks Botulinum neurotoxin F light chain protease; AID 588497; 360,000 tested, 0.22% active; inhibition, % at 10 µM; Multiplex microsphere protease cleavage assay, flow cytometry; in the data active = inhibition above about 35%, passing the limit was not always enough; inconclusive = no clear call, values can overlap the other calls; note: plate controls were buffer without enzyme for full effect and enzyme alone for no effect
BoNT-A LC inh2: inhibitors of Botulinum neurotoxin A light chain protease; multiplex microsphere protease substrate cleavage, flow cytometry; 360,000 tested, 0.17% active; inhibition, % at 10 µM; note: plate controls were buffer without enzyme for full effect and enzyme alone for no effect
The depositor's hits bear a star; u = inconclusive; x = not tested or not shown. Cut-off read from the data, not from the text of the source, unless noted: active = inhibition above about 30%; inconclusive = no clear call, values can overlap the other calls; inactive = below that.

SMILES	Autofluor counter	Anthrax LF inh2	PriA SSB inh	BoNT F protease	BoNT-A LC inh2
CC(C)(O)C(O)COc1c2ccoc2cc2oc(=O)ccc12 (stereo unspecified)	5371	5.4	39.6*	-3.0	0.1
Cc1nc(NC(C)c2ccccc2)c2c3c(sc2n1)CCC3 (stereo unspecified)	16604*	3.5	0.3	-2.3	-0.8
Cc1nnc(NC(=O)c2cccn(Cc3cccc(C(F)(F)F)c3)c2=O)s1	x	x	-1.0	x	x
COc1ccc(C(=O)O/N=C/c2c(C(F)(F)F)nn(C)c2SCc2ccccc2Cl)cc1	22636*	-2.5	x	-2.4	0.8
CCc1ccc(NC(=O)C(CC)Sc2nc3cc4c(cc3c(=O)n2Cc2ccco2)OCO4)cc1 (stereo unspecified)	20624*	-2.1	-0.9	-2.6	u
CN(C)CCN(C(=O)c1ccc2c(c1)CCCC2)c1nc2cc3c(cc2s1)OCCO3	6457	-1.3	50.9*	-10.0	-3.2
Cc1ccc(S(=O)(=O)N2CCN(C(=O)N3CCOCC3)C2C)cc1 (stereo unspecified)	23303*	-0.6	-18.1	-0.6	-1.1
O=[N+]([O-])c1ccc(N2CCCCC2)c2ncccc12	4631	-3.7	51.4*	-2.4	2.8
O=C(/C=C/Nc1cccc(C(F)(F)F)c1)C(F)(F)F	20521*	-0.8	-10.2	1.0	u
CCN(CCCNC(=O)c1c(C)cc(=O)oc1C)c1cccc(C)c1	22991*	-7.0	24.0	1.6	1.2
COCCn1nnnc1CN(Cc1ccco1)Cc1cc2cc3c(cc2[nH]c1=O)OCO3	23147*	-0.4	-14.6	-0.9	0.1
Cc1cc(NC(=O)c2cccnc2)ccc1NC(=O)c1ccco1	22536*	-2.1	-21.0	0.2	-0.5
O=C1N(CCCN2C(=O)C3(OCCO3)c3ccccc32)c2ccccc2C12OCCO2	21454*	0.5	-7.1	-5.1	-5.7
CSCCC(NC(=O)c1ccccc1)C(=O)NC1CCCC1 (stereo unspecified)	10885	-2.9	-4.1	-4.1	-0.4
Cc1nnsc1C(=O)N1CCCSCC1CN1CCOCC1 (stereo unspecified)	x	x	13.0	x	x
COc1ccc(NC(=O)c2ccccc2NC(=O)c2ccccc2)cc1	3668	-1.3	-0.1	4.4	-0.2
CCc1ccccc1NC(=O)Cn1nc(C(F)(F)F)cc1C1CC1	16270*	-2.2	-20.7	-1.1	u
Cc1ccc(C)c(Cn2cc(SCc3ccc(C(F)(F)F)cc3)c3ccccc32)c1	x	x	1.0	x	x
COc1ccc2ccccc2c1CN1CCSCC1	13289	-15.8	2.1	u	-41.6
O=C(Nc1nc(COc2ccccc2)cs1)C12CC3CC(CC(C3)C1)C2	24492*	-1.6	-13.2	-5.6	-6.5
COc1ccc(NC(=O)Cn2cc(C(=O)c3ccco3)c3ccccc32)cc1	3014	-3.2	-22.8	-2.9	0.0
CC[n+]1c(/C=C/c2ccc(N(C)C)cc2)ccc2ccccc21	2511	4.0	14.7	-16.0	12.1
NS(=O)(=O)c1ccc(NC(=O)c2ccc(S(=O)(=O)N3CCc4ccccc43)cc2)cc1	2543	0.5	11.3	1.7	-0.4
CCOC(=O)C1=C(C)NC2=C(C(=O)CC(C)(C)C2)C1c1cccc(C)n1 (stereo unspecified)	20812*	-0.8	-6.9	-2.0	-1.1
CSc1ccccc1NC(=O)Nc1ccc(F)c(Cl)c1	24571*	-3.0	-22.5	-9.6	-4.4
SMILES	Autofluor counter	Anthrax LF inh2	PriA SSB inh	BoNT F protease	BoNT-A LC inh2
O=C(CCl)Nc1ccc(Oc2cnc3ccccc3n2)cc1	21837*	0.1	-13.5	4.6	2.6
O=C(NC(=S)Nc1nc(-c2ccccc2)cs1)c1cccnc1	4212	-5.6	-0.9	-11.3	-2.0
CN(C)S(=O)(=O)c1ccc(C(=O)OCc2cc(-c3ccco3)on2)cc1	x	x	3.0	x	x
Cn1c(NC(=O)c2ccccc2)c(-c2ccccn2)c(=O)c2ccccc21	20450*	2.8	-14.4	0.6	-0.7
CCOC(=O)C1CCCN(Cc2cc(Br)c(OC)cc2OC)C1 (stereo unspecified)	22833*	-1.4	-7.7	-0.3	-0.1
O=C(c1csc2ccccc12)N1CCCCCC1	20758*	1.5	-6.4	-1.7	-1.8
CC1=CC(C)(C)Nc2ccc(OC(=O)CCN3C(=O)c4ccccc4C3=O)cc21	2940	-4.3	24.9	-6.3	-1.4
NNC(=O)CN1C(=O)C2(OCCO2)c2ccccc21	4029	-1.9	x	-7.1	-0.4
Cc1ccc(-c2nnc(N3CCN(c4ccccn4)CC3)c3ccccc23)cc1C	x	x	8.0	x	x
O=C(NCc1ccc2c(c1)OCO2)c1cc(-n2cnnc2)ccc1Cl	19482*	-0.6	-18.0	1.3	1.5
Cc1ccccc1-n1nc2c(c1NC(=O)COc1ccc(Cl)cc1)CS(=O)C2 (stereo unspecified)	5267	-2.8	-16.4	-11.7	-0.1
CC(=O)Nc1ccc(OCC(O)CNC2CCCC2)cc1 (stereo unspecified)	23804*	-0.3	22.6	-9.6	u
CCn1c(=O)cc(SCC(=O)Nc2ccc(C)cn2)c2ccccc21	2147	-1.5	-11.8	-6.0	0.5
CC1=C(C)[N+](=O)C2CCCCC2N1[O-] (stereo unspecified)	17133*	-4.8	-1.7	-6.6	u
COc1ccc(CNC(=O)CCNS(=O)(=O)c2ccc(Cl)cc2)cc1	4631	-2.7	-11.1	0.5	0.1
Cc1cc(C)n2nc(C(=O)N3CCS[C@H](c4ccccc4Cl)CC3)nc2n1	x	x	-4.0	x	x
Cc1ccc(C(=O)CSc2nc3ccccc3c(=O)[nH]2)cc1	21593*	-8.0	-2.6	3.7	2.8
Cc1ccc(S(=O)(=O)Nc2ccccc2C(=O)Nc2nc3c(C)c(Cl)ccc3s2)cc1	x	x	-24.0	x	x
CCOC(=O)N1CCN(CC(=O)Nc2c(C(=O)OC)[nH]c3ccc(Cl)cc23)CC1	3215	0.2	6.8	-0.3	-0.1
O=C1CN(C(=O)c2ccccc2Cl)c2ccccc2N1	2983	3.1	3.2	44.1*	1.9
CC(C)C(=O)N1CCN(c2ccc([N+](=O)[O-])cc2Cl)CC1	2288	1.2	3.3	-1.3	0.9
Cn1ccc2c(-c3cccc(C=O)c3F)cc3c(c21)C1CCC3C1 (stereo unspecified)	3712	-23.7	x	-67.1	18.8
O=C(Nc1cccc2ncccc12)c1ccc(-c2ccc(Br)cc2)o1	20512*	-20.4	31.9	7.4	6.0
COc1ccc(CCNC(=O)CSc2ncc(CO)n2Cc2ccccc2)cc1OC	x	x	0.0	x	x
CC(C)CCNC(=O)C(c1ccco1)N(Cc1ccc(F)cc1)C(=O)c1snc(C(N)=O)c1N (stereo unspecified)	19358*	-4.7	0.3	-3.1	-0.2
SMILES	Autofluor counter	Anthrax LF inh2	PriA SSB inh	BoNT F protease	BoNT-A LC inh2
Clc1ccccc1-c1ccc(/C=N/n2cnnc2)o1	16641*	-4.1	x	0.4	0.3
O=C1NC(=O)N(CCC2=CCCCC2)C(=O)/C1=C/c1cccs1	3753	u	5.0	37.2*	11.9
CN(C)C(=C(C#N)C#N)N1CCN(c2ccc(Cl)c(Cl)c2)CC1	20347*	-4.7	-20.3	-1.0	0.7
O=C(CSc1nc2ccccc2[nH]1)c1ccccc1F	5791	2.8	-3.0	0.2	0.0
CC1(C)Cc2cccc(OCC(=O)NCC3CCN(C(=O)Nc4ccc(F)cc4)CC3)c2O1	x	x	-10.0	x	x
CCOC(=O)C1=C(C)NC2=C(C(=O)c3ccccc32)[C@H]1c1ccc(Cl)cc1	x	x	1.0	x	x
CCCOc1ccc(Cn2cnc3ccccc32)cc1	16239*	0.4	-7.8	-1.7	0.7
CCc1ccc(C(=O)CSc2nc3ccccc3c(=O)[nH]2)cc1	21509*	-6.0	-2.9	1.2	0.4
Cc1ccccc1OC1C(=O)N(Cc2ccc3c(c2)OCO3)C1c1sccc1C (stereo unspecified)	22460*	-3.1	-8.8	4.3	u
COc1cccc(C=NN(C)C2=NS(=O)(=O)c3ccccc32)c1O	x	x	-9.1	x	x
